PubChem BioAssay AID1159580 (chemical genetic matrix, 2015)
Where “and” joins values, the source holds several entries; their conditions need not be identical. Equal values may be shown once. Among all 5,500 compounds or so, about 2,000 (36%) were called active. Not shown: some 18% with an inconclusive outcome. Rule as the data show it: active = normalized growth mostly below about 0.91 (no sharp cut-off); inconclusive = no clear call, values can overlap the other calls; inactive = mostly above about 0.92. Some of the results follow.

Experiment: chemical genetic growth profiling, strain panel (AID 1159580);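 also: tested at 20 µM; growth read once vehicle control cultures reached saturation at 30 °C; 1 = growth at the plate median or of vehicle wells; lower values mean less growth of the strain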
Settings: growth OD

Measured: normalized growth

NCCc1c[nH]c2ccccc12
inactive: S. cerevisiae deletion strains, locus YJR075W, strain HOC1, stronger effect = lower value 1.01 and 0.992 | S. cerevisiae deletion strains, locus YKL009W, strain mrt4, stronger effect = lower value 0.991 | S. cerevisiae deletion strains, locus YKL068W, stronger effect = lower value 0.987 | S. cerevisiae deletion strains, locus YKL085W, strain MDH1 (second series), stronger effect = lower value 0.996 | S. cerevisiae deletion strains, locus YKL085W, strain MDH1, stronger effect = lower value 0.996 | S. cerevisiae deletion strains, locus YKL160W, strain elf1, stronger effect = lower value 0.968 | S. cerevisiae deletion strains, locus YKL190W, strain CNB1, stronger effect = lower value 0.996 | S. cerevisiae deletion strains, locus YKR001C, strain vps1, stronger effect = lower value 0.987 | S. cerevisiae deletion strains, locus YKR026C, strain gcn3, stronger effect = lower value 0.958 | S. cerevisiae deletion strains, locus YKR091W, strain srl3, stronger effect = lower value 0.976 | S. cerevisiae deletion strains, locus YLL001W, strain dnm1, stronger effect = lower value 0.958 | S. cerevisiae deletion strains, locus YLL026W, stronger effect = lower value 0.941 | S. cerevisiae deletion strains, locus YLL041C, strain sdh2, stronger effect = lower value 0.965 | S. cerevisiae deletion strains, locus YLR027C, strain aat2, stronger effect = lower value 0.974 | S. cerevisiae deletion strains, locus YLR039C, strain RIC1, stronger effect = lower value 0.988 | S. cerevisiae deletion strains, locus YLR058C, strain SHM2, stronger effect = lower value 0.975 | S. cerevisiae deletion strains, locus YLR102C, strain apc9, stronger effect = lower value 0.996 | S. cerevisiae deletion strains, locus YLR113W, strain HOG1, stronger effect = lower value 0.999 | S. cerevisiae deletion strains, locus YLR221C, strain rsa3, stronger effect = lower value 0.998 | S. cerevisiae deletion strains, locus YLR258W, strain gsy2, stronger effect = lower value 0.965 | S. cerevisiae deletion strains, locus YLR262C, strain YPT6 (second series), stronger effect = lower value 0.956 | S. cerevisiae deletion strains, locus YLR262C, strain YPT6, stronger effect = lower value 0.934 | S. cerevisiae deletion strains, locus YLR268W, strain sec22, stronger effect = lower value 1.06 | S. cerevisiae deletion strains, locus YLR320W, strain mms22, stronger effect = lower value 0.985 | S. cerevisiae deletion strains, locus YLR330W, strain CHS5, stronger effect = lower value 0.973 | S. cerevisiae deletion strains, locus YLR342W, strain FKS1 (second series), stronger effect = lower value 0.986 | S. cerevisiae deletion strains, locus YLR342W, strain FKS1, stronger effect = lower value 0.972 | S. cerevisiae deletion strains, locus YLR357W, strain rsc2, stronger effect = lower value 0.987 | S. cerevisiae deletion strains, locus YLR370C, strain arc18, stronger effect = lower value 0.94 | S. cerevisiae deletion strains, locus YLR371W, strain rom2, stronger effect = lower value 0.982 | S. cerevisiae deletion strains, locus YLR384C, strain iki3, stronger effect = lower value 0.949 | S. cerevisiae deletion strains, locus YLR418C, strain cdc73, stronger effect = lower value 0.99 | S. cerevisiae deletion strains, locus YML016C, strain PPZ1, stronger effect = lower value 0.99 | S. cerevisiae deletion strains, locus YML032C, strain rad52, stronger effect = lower value 1.01 | S. cerevisiae deletion strains, locus YML120C, strain ndi1, stronger effect = lower value 0.962 | S. cerevisiae deletion strains, locus YML124C, strain tub3, stronger effect = lower value 0.988 | S. cerevisiae deletion strains, locus YMR058W, strain fet3, stronger effect = lower value 0.96 | S. cerevisiae deletion strains, locus YMR078C, strain ctf18, stronger effect = lower value 0.986 | S. cerevisiae deletion strains, locus YMR125W, strain sto1, stronger effect = lower value 0.96 | S. cerevisiae deletion strains, locus YMR129W, stronger effect = lower value 0.973 | S. cerevisiae deletion strains, locus YMR205C, strain PFK2, stronger effect = lower value 0.975 | S. cerevisiae deletion strains, locus YMR223W, strain ubp8, stronger effect = lower value 0.955 | S. cerevisiae deletion strains, locus YMR231W, strain pep5, stronger effect = lower value 0.97 | S. cerevisiae deletion strains, locus YMR263W, strain SAP30, stronger effect = lower value 0.995 | S. cerevisiae deletion strains, locus YMR307W, strain GAS1, stronger effect = lower value 0.987 | S. cerevisiae deletion strains, locus YNL067W, strain RPL9B, stronger effect = lower value 1.03 | S. cerevisiae deletion strains, locus YNL071W, strain lat1, stronger effect = lower value 0.973 | S. cerevisiae deletion strains, locus YNL128W, strain TEP1, stronger effect = lower value 0.976 | S. cerevisiae deletion strains, locus YNL153C, strain GIM3, stronger effect = lower value 1.02 | S. cerevisiae deletion strains, locus YNL175C, strain NOP13, stronger effect = lower value 1 | S. cerevisiae deletion strains, locus YNL183C, strain NPR1, stronger effect = lower value 0.97 | S. cerevisiae deletion strains, locus YNL197C, strain WHI3, stronger effect = lower value 0.989 | S. cerevisiae deletion strains, locus YNL209W, strain ssb2, stronger effect = lower value 0.96 | S. cerevisiae deletion strains, locus YNL224C, strain SQS1, stronger effect = lower value 1 | S. cerevisiae deletion strains, locus YNL233W, strain BNI4, stronger effect = lower value 1.01 | S. cerevisiae deletion strains, locus YNL248C, strain rpa49, stronger effect = lower value 0.986 | S. cerevisiae deletion strains, locus YNL250W, strain rad50, stronger effect = lower value 0.974 | S. cerevisiae deletion strains, locus YNL271C, strain bni1, stronger effect = lower value 0.994 | S. cerevisiae deletion strains, locus YNL298W, strain CLA4, stronger effect = lower value 0.995 | S. cerevisiae deletion strains, locus YNL307C, strain MCK1, stronger effect = lower value 0.984 | S. cerevisiae deletion strains, locus YNL322C, strain KRE1 (second series), stronger effect = lower value 0.943 | S. cerevisiae deletion strains, locus YNL322C, strain KRE1, stronger effect = lower value 0.988 | S. cerevisiae deletion strains, locus YNR049C, strain mso1, stronger effect = lower value 0.959 | S. cerevisiae deletion strains, locus YNR052C, strain pop2, stronger effect = lower value 0.985 | S. cerevisiae deletion strains, locus YOL006C, strain TOP1, stronger effect = lower value 1.05 | S. cerevisiae deletion strains, locus YOL012C, strain htz1 1.16 | S. cerevisiae deletion strains, locus YOL147C, strain pex11, stronger effect = lower value 0.988 | S. cerevisiae deletion strains, locus YOR001W, strain rrp6, stronger effect = lower value 0.971 | S. cerevisiae deletion strains, locus YOR061W, strain CKA2, stronger effect = lower value 0.97 | S. cerevisiae deletion strains, locus YOR069W, strain VPS5, stronger effect = lower value 0.992 | S. cerevisiae deletion strains, locus YOR070C, strain gyp1, stronger effect = lower value 0.982 | S. cerevisiae deletion strains, locus YOR080W, strain dia2, stronger effect = lower value 0.959 | S. cerevisiae deletion strains, locus YOR083W, strain WHI5 (second series), stronger effect = lower value 0.966 | S. cerevisiae deletion strains, locus YOR083W, strain WHI5, stronger effect = lower value 0.982 | S. cerevisiae deletion strains, locus YOR106W, strain vam3, stronger effect = lower value 0.942 | S. cerevisiae deletion strains, locus YOR136W, strain idh2, stronger effect = lower value 0.978 | S. cerevisiae deletion strains, locus YOR144C, strain elg1, stronger effect = lower value 0.999 | S. cerevisiae deletion strains, locus YOR184W, strain ser1, stronger effect = lower value 1 | S. cerevisiae deletion strains, locus YOR231W, strain MKK1, stronger effect = lower value 0.979 | S. cerevisiae deletion strains, locus YOR265W, strain rbl2, stronger effect = lower value 0.954 | S. cerevisiae deletion strains, locus YOR270C, strain vph1, stronger effect = lower value 0.892 | S. cerevisiae deletion strains, locus YOR290C, strain snf2, stronger effect = lower value 0.959 | S. cerevisiae deletion strains, locus YOR316C, strain cot1, stronger effect = lower value 0.995 | S. cerevisiae deletion strains, locus YPL051W, strain arl3, stronger effect = lower value 0.973 | S. cerevisiae deletion strains, locus YPL055C, strain LGE1, stronger effect = lower value 0.99 | S. cerevisiae deletion strains, locus YPL078C, strain atp4, stronger effect = lower value 0.943 | S. cerevisiae deletion strains, locus YPL106C, strain sse1, stronger effect = lower value 0.916 | S. cerevisiae deletion strains, locus YPL240C, strain hsp82, stronger effect = lower value 0.962 | S. cerevisiae deletion strains, locus YPL241C, strain CIN2, stronger effect = lower value 0.99 and 0.999 | S. cerevisiae deletion strains, locus YPL256C, strain CLN2, stronger effect = lower value 0.951 | S. cerevisiae deletion strains, locus YPR119W, strain clb2, stronger effect = lower value 0.992 | S. cerevisiae deletion strains, locus YPR141C, strain kar3, stronger effect = lower value 0.983 | S. cerevisiae deletion strains, locus YPR163C, strain tif3, stronger effect = lower value 0.986 | S. cerevisiae deletion strains, locus YPR167C, strain met16, stronger effect = lower value 0.994 | S. cerevisiae deletion strains, strain wtn01, stronger effect = lower value 1.02 | S. cerevisiae strains, strain wild type, stronger effect = lower value 0.987
